Compound activity as filed in PubChem BioAssay.
LRH-1 inv ag = inverse agonists of human LRH-1 (NR5A2); HEK293T StAR-luciferase reporter, LRH-1 transfected, 24 h; 360,000 tested, 0.13% active; inhibition, % at 3.6 µM; O00482;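 active means inhibition above the mean inhibition of all tested compounds plus 3 SD, cut at about 73% in these data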;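 further: 0% = DMSO wells and 100% = reporter-only cells lacking LRH-1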
NCOA3 inh = inhibitors of human steroid receptor coactivator 3 (SRC3) | 360,000 tested, 0.17% active | AID 588352 | HEK293 GAL4-SRC3 luciferase reporter, luminescence | Q9Y6Q9 | inhibition, % at 3.6 µM;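 active means inhibition above a per-campaign cutoff, the mean of all compounds plus 3 SD, cut at about 60% in these data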;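 further: 0% = DMSO-treated cells and 100% = gossypol-treated cells at 36 µM; higher means less SRC3-driven luciferase light from the GAL4 reporter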
COUP-TFII inh = inhibitors of human COUP-TFII (NR2F2); HEK293T NGFI-A luciferase reporter, luminescence; P24468; 370,000 tested, 0.7% active; AID 686940; inhibition, % at 8.6 µM;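 active means inhibition above a per-plate cutoff, mean inhibition of test wells between control levels plus 3 SD, cut at about 38% in these data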;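 further: cells cotransfected with COUP-TFII expression vector driving the NGFI-A reporter; 0% = median of COUP-TF2 test wells and 100% = reporter-only cells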
SRC2 inh = human SRC2 (NCOA2) inhibition | Q15596 | HEK293 GAL4-SRC2 luciferase reporter, luminescence | inhibition, % at 9 µM | 370,000 tested, 0.17% active | AID 651957;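 active means inhibition above the mean inhibition of all tested compounds plus 3 SD, set per campaign, cut at about 52% in these data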;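 further: 0% = DMSO treated cells and 100% = cells given Gossypol at 36 µM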
NCOA1 inh = human NCOA1 inhibition. HEK293 GAL4-SRC1 luciferase reporter, luminescence. inhibition, % at 3.6 µM. 360,000 tested, 0.12% active;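 active means inhibition above the campaign mean plus 3 SD, with each screening campaign given its own cutoff, cut at about 60% in these data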;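 further: 0% = DMSO treated cells and 100% = gossypol at 36 µM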
Gli-Sufu block = antagonists of Gli-Sufu signaling. Sufu-KO-LIGHT fibroblasts, Gli luciferase reporter luminescence. inhibition, % at 5 µM. 340,000 tested, 0.74% active. AID 588413;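 active means inhibition above about 55%, limit read from the data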;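 further: 0% = DMSO-treated cells and 100% = wells with medium but no cells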
Gli antag conf = confirmation of Gli-SUFU pathway antagonists | inhibition, % at 5 µM | 2,500 tested, 40% active | AID 602428 | Sufu-KO-LIGHT cells, Gli luciferase reporter, luminescence | shares compounds with Gli-Sufu block;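 active means mean inhibition at 5 µM reaching about 45%, limit read from the data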;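 further: plate controls were DMSO-treated cells for no effect and wells lacking cells for full effect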
SufuKO cytotox = counter-screen for Gli-SUFU antagonists: cytotoxicity; shares compounds with Gli-Sufu block; 2,500 tested, 32% active; cytotoxicity, % at 5 µM; Sufu-KO-LIGHT cells cytotoxicity, ATP luminescence;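 active means mean cytotoxicity at 5 µM above about 25%, limit read from the data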;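 further: cells exposed to compound overnight for roughly 16 to 18 hours; plate controls were DMSO wells with cells for no effect and medium without cells for full effect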
Wnt3a cs = inhibits Wnt3a reporter, counter-screen for Gli-SUFU antagonists; shares compounds with Gli-Sufu block; Wnt-LIGHT cells, Wnt3a-driven luciferase reporter, luminescence; inhibition, % at 6.25 µM; 2,500 tested, 20% active; AID 651995;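 active means mean inhibition above about 25%, limit read from the data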
Active calls of the source: *; . = no result shown. A selection: hits, their analogues and other compounds. The true share with any hit is near 1.3%.

SMILES	LRH-1 inv ag	NCOA3 inh	COUP-TFII inh	SRC2 inh	NCOA1 inh	Gli-Sufu block	Gli antag conf	SufuKO cytotox	Wnt3a cs
CCOc1ccc(NS(=O)(=O)c2ccc(C(=O)N3CCCC(C)C3)cc2)cc1 (stereo not drawn)	13	27	33	3	-6	57*	27	2	-13
CCN(Cc1ccncc1)C(=O)c1cccc(S(=O)(=O)N2CCCCC2)c1	-14	3	-7	8	-5	95*	20	11	-17
CCOC(=O)C(C)Oc1cccc2c(=O)n(CC(=O)NCc3ccccc3)ccc12 (stereo not drawn)	16	24	-69	22	-3	58*	48*	55*	6
CN(C)P(=O)(Nc1cccc2ccccc12)Nc1cccc2ccccc12	17	-9	6	8	-16	51	29	16	-34
CCOC(=O)c1ccc(N2C(=O)c3n[nH]c(-c4ccco4)c3C2c2cccc([N+](=O)[O-])c2)cc1 (stereo not drawn)	3	5	2	9	11	99*	17	4	-21
Nc1nc(Cl)nc2c1ncn2[C@H]1C[C@H](O)[C@@H](CO)O1	18	-30	-54	-41	3	83*	68*	25*	50*
C=CCOC(=O)N1CCC(NS(=O)(=O)c2ccc3c(c2)CCN3C(C)=O)CC1	.	.	8	24	.	.	.	.	.
CCOC(=O)c1c(C2COc3ccccc3O2)csc1N (stereo not drawn)	-1	7	-3	-6	4	55	13	29*	-19
O=[N+]([O-])c1cccnc1N1CCN(Cc2ccc3c(c2)OCO3)CC1	3	-17	11	-4	-1	-13	.	.	.
CC(O)c1nc2ccccc2n1C/C=C/c1ccccc1 (stereo not drawn)	8	-5	-1	2	-13	4	.	.	.
CCCC[C@H]1C2CC(OC(=O)Nc3ccc(F)cc3)C(C2)[C@H]2CCCCN21 (stereo partly drawn)	.	.	-3	-4	.	.	.	.	.
O=C(Nc1ccccc1Cc1ccccc1)c1ccccc1NS(=O)(=O)c1ccc(Cl)s1	25	35	29	30	13	59*	63*	30*	57*
Cc1ccc(/C=N/NC(=O)c2c(C)nc3ccc(Br)cn23)cc1	1	-256	21	6	1	45	.	.	.
CCOc1ccc(NS(=O)(=O)c2cccc(C(=O)N3CCN(C/C=C/c4ccccc4)CC3)c2)cc1	3	4	3	24	-30	54	34	13	-52
Cc1cc(N=Cc2c(O)n(-c3ccc(C)c(C)c3)c(=O)c3ccccc23)no1	.	.	12	-10	.	.	.	.	.
CC(C)(C)[C@H]1COC(=O)[C@H](NC(=O)OCC2c3ccccc3-c3ccccc32)C/C=C\C[C@@H](CC(=O)N(CCO)Cc2ccccc2)C(=O)N1	-5	-4	-2	-5	-14	58*	52*	14	-40
CC(C)CC1O[C@@H](C)[C@@H]2CN3CCc4c([nH]c5ccccc45)[C@@H]3C[C@@H]2N1C (stereo partly drawn)	.	.	-10	11	.	.	.	.	.
COc1ccc(/C=N\NC(=O)c2c(C)nc3ccc(Br)cn23)cc1	28	-8	-1	15	3	61*	50*	48*	-30
COc1ccc(NC(=O)/C(C#N)=C\c2cc(C)n(-c3ccc4c(c3)OCO4)c2C)cc1	23	1	-15	11	25	64*	56*	56*	-65
Cc1ccc(NC(=O)Nn2cnnc2)c(C)c1	7	6	-9	-25	8	55*	31	8	10
CC(C)COc1cccc(C(=O)Nc2ccc(CN3CCOCC3)cc2)c1	7	8	9	27	15	51	16	12	3
Nc1[nH]c(C(=O)c2ccccc2)c(-c2ccc(F)cc2)c1C(=O)c1c[nH]c2ccccc12	.	.	11	-2	.	.	.	.	.
CN(C)c1ccc(/C=N/NC(=O)C[n+]2ccccc2)cc1	20	12	-2	-29	-36	53	10	6	-14
COc1ccc(C(=O)C[n+]2cc(-c3ccc(OC)cc3)n3c2CCCC3)cc1	8	10	2	-4	0	73*	68*	26*	-4
COc1ccc(-n2c(SCC(=O)Nc3ccc4cn[nH]c4c3)nnc2-c2ccccc2)cc1	.	.	0	9	.	.	.	.	.
SMILES	LRH-1 inv ag	NCOA3 inh	COUP-TFII inh	SRC2 inh	NCOA1 inh	Gli-Sufu block	Gli antag conf	SufuKO cytotox	Wnt3a cs
CCCCc1nnc(NC(=O)CSCc2cc(=O)n3cc(C)sc3n2)s1	17	12	-2	-23	8	51	14	10	-12
CCCC[C@H]1C2CC(OC(=O)Nc3cccc(F)c3)C(C2)[C@H]2CCCCN21 (stereo partly drawn)	.	.	15	2	.	.	.	.	.
CCCCc1c(-c2ccccc2OC)ncn1Cc1cccc(OC)c1	.	.	-2	2	.	.	.	.	.
CCCCOc1ccc(OC(=O)c2cccnc2)cc1	2	13	-21	-4	-2	31	.	.	.
O=C(N[C@H]1C/C=C\C[C@@H](CC(=O)N(CCO)Cc2ccccc2)C(=O)NC[C@H](c2ccccc2)OC1=O)OCC1c2ccccc2-c2ccccc21	-30	-18	-4	2	-11	59*	59*	16	34*
CC(C)CCN(C)C1CCN(C(=O)Nc2ccc(Cl)cc2)CC1	.	.	-10	2	.	.	.	.	.
CC(C)(C)C(=O)N1CCC[C@]2(CC[C@H](CCC#N)O2)C1	.	.	-12	-6	.	.	.	.	.
CS(=O)(=O)N(CC(=O)Nc1ccccc1-c1ccccc1)c1ccc(F)cc1	-8	10	-1	18	-8	4	.	.	.
O=S(=O)(c1cc(Br)ccc1Br)N1CCCCCC1	-1	-11	-1	-13	-5	56*	14	12	9
CCN(CC(=O)Nc1c(F)cccc1F)C(=O)c1cc(S(=O)(=O)N(CC)CC)ccc1N1CCCCC1	10	2	19	-10	10	52	42	6	19
CCC[C@H]1[C@@H](NC(=O)C2CCOC2)CC[C@@]23CCCN2C(=O)CCC[C@@H]13 (stereo partly drawn)	.	.	-3	.	.	.	.	.	.
COc1ccc(/C=N/Nc2ncnc(Cl)c2N)cc1OC	-8	-19	3	-9	-38	-9	.	.	.
CC(=O)Nc1ccc(C(=O)Nc2cccc(S(=O)(=O)N(C)c3ccccc3)c2)cc1	11	-21	16	3	-22	-22	.	.	.
Oc1c(C(c2ccc(Cl)cc2)N2CCCC2)cc(Cl)c2cccnc12 (stereo not drawn)	10	-10	34	0	-9	21	.	.	.
CC(C)C(NS(=O)(=O)c1cccc2nsnc12)C(=O)Nc1nccs1 (stereo not drawn)	-1	-1	6	6	4	-2	.	.	.
